# Active and inactive are the calls of the source.
# Tests used:
# Albumin (Bos taurus) = Albumin (Bos taurus) (UniProt P02769); experiment: bovine serum albumin binders on microarray, profiling panel, artefact control for SMM control protein annotation, biochemical, small-molecule microarray, Alexa647 label, 635/667 nm fluorescence (AID 1118); details: BSA-A647 binding, fluorescence 635 nm, higher = more signal;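 further: score merges 667 nm emission intensity and signal-to-noise per printed compound spot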
# [1] = small-molecule microarray binders of probe aXIP, primary screen, biochemical, NeuroSMM set, 635/667 nm fluorescence (AID 1119); details: higher = more signal, called active from +8 up or from −8 down;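 further: probe is the protein aXip251-270 applied at 1 µg/mL to compound-printed slides; binding of probe to printed compounds measured as 667 nm fluorescence plus signal to noise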
# [2] = small-molecule binders of probe aNOTCH3, primary screen, biochemical, small-molecule microarray, 635/667 nm fluorescence (AID 1120); details: higher = more signal;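 further: probe is a biotin-tagged antibody raised against NOTCH3 rather than NOTCH3 protein; score merges spot fluorescence near 667 nm with spot signal to noise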
# [3] = small-molecule binders of probe aNOTCH2, primary screen, biochemical, small-molecule microarray, 635/667 nm fluorescence (AID 1121); details: higher = more signal;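 further: score merges feature fluorescence read at 667 nm with its signal to noise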
# [4] = target: Carbonic anhydrase 2 (Homo sapiens) (UniProt P00918); experiment: CAII small-molecule binders, profiling panel, biochemical, small-molecule microarray, Alexa647-labelled CAII (AID 1122); details: CAII-A647 binding fluorescence, higher = more signal
# [5] = COS7 lysate on small-molecule microarray, probe aHis, 635 nm (AID 1123); details: COS7 cell lysate, fluorescence, higher = more signal;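 further: z-score combines 667nm fluorescence intensity with signal-to-noise per printed compound spot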
# [6] = compound binding in COS7 lysate, probe aLAP1, primary screen, cell lysate, small-molecule microarray (AID 1124); details: probe aLAP1, fluorescence, higher = more signal;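 further: lysate comes from COS7 cells expressing LAP1 and is applied at 0.3 µg/mL; score merges spot fluorescence near 667 nm with signal-to-noise over triplicate slides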
# Sam68 (KHDRBS1) = experiment: Sam68 small-molecule binders, primary screen, biochemical, small-molecule microarray, 635 nm fluorescence (AID 1125); details: small-molecule microarray binding, higher = more signal;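 further: score merges 667 nm channel intensity with signal to noise over triplicate slides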
# [7] = test system: Chordin-like protein 2 (CHRDL2); experiment: CHRDL2 small-molecule binders, primary screen, biochemical, small-molecule microarray, 635 nm fluorescence (AID 1126); details: small-molecule microarray binding, fluorescence 635 nm; higher = more signal;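 further: printed compound slides probed with Chrdl2 protein at 4 µg/mL for 1 h at 4 C; score merges 667 nm emission intensity with signal to noise over three replicate slides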
# [8] = target: Concanavalin-A (Canavalia ensiformis) (UniProt P02866); experiment: ConA small-molecule binders, primary screen, artefact control for SMM control protein annotation, biochemical, small-molecule microarray, Alexa647 label, 635 nm (AID 1127); details: ConA-A647 binding fluorescence, higher = more signal;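 further: z combines 667 nm emission intensity with signal-to-noise across three replicate slides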
# [9] = anti-His antibody binders, primary screen, artefact control for SMM control protein annotation, biochemical, small-molecule microarray, 635 nm fluorescence (AID 1128); details: anti-His Alexa647 antibody binding, higher = more signal;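 further: score merges feature fluorescence with signal-to-noise for each printed compound spot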
# [10] = test system: Human papillomavirus type 1a E7 protein (residues 1-88); experiment: HPV1a E7 small-molecule binders, primary screen, biochemical, small-molecule microarray, residues 1-88, 635 nm (AID 1129); details: small-molecule microarray binding, fluorescence 635 nm; higher = more signal
# [11] = target: Focal adhesion kinase 1 (Homo sapiens) (UniProt Q05397); experiment: small-molecule microarray binders of FAK, primary screen, biochemical, 635/667 nm fluorescence, BSA, DTT (AID 1130); details: PTK2 binding, 635 nm fluorescence, higher = more signal;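 further: composite of spot emission at 667 nm and signal to noise over triplicate slides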
# [12] = test system: Fibrinogen (Alexa647-labelled); experiment: fibrinogen binders on compound microarrays, profiling panel, artefact control for SMM control-protein annotation, biochemical, small-molecule microarray, 635/667 nm fluorescence (AID 1131); details: fibrinogen-A647 binding fluorescence, higher = more signal;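 further: z-score merges 667 nm fluorescence with per-spot signal-to-noise over triplicate slides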
# [13] = target: Follistatin (Homo sapiens) (UniProt P19883); experiment: follistatin binders on small-molecule microarrays, primary screen, biochemical, small-molecule microarray, 635/667 nm fluorescence (AID 1132); details: FST binding, 635 nm fluorescence, higher = more signal
# [14] = target: Fibroblast growth factor 2 (Homo sapiens) (UniProt P09038); experiment: FGF2 binders on small-molecule microarrays, primary screen, biochemical, small-molecule microarray, 635/667 nm fluorescence (AID 1133); details: small-molecule microarray binding, FGF2, fluorescence 635/667; higher = more signal
# [15] = mitochondrial membrane potential change in A549 cells, profiling panel, cell-based, JC-1 fluorescence, basal, 24 h, 100 nL (AID 1138); details: higher = more signal;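 further: A549 lung adenocarcinoma cells under basal conditions with no added stimulus; test concentration not given here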
# Lefty1 = Lefty1 binders on small-molecule microarrays, primary screen, biochemical, small-molecule microarray, 635/667 nm fluorescence (AID 1139); details: small-molecule microarray binding, fluorescence 635/667; higher = more signal
# [16] = test system: wheat germ agglutinin (Triticum aestivum), Alexa647-labelled; experiment: wheat germ agglutinin binders on compound microarrays, profiling panel, artefact control for SMM control-protein annotation, biochemical, small-molecule microarray, 635/667 nm fluorescence (AID 1140); details: WGA-A647 binding, 635 nm fluorescence, higher = more signal;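 further: score merges 667 nm feature emission with signal to noise over triplicate slides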
# [17] = target: Luciferin 4-monooxygenase (Photinus pyralis) (UniProt P08659); experiment: firefly luciferase enzyme inhibitors, primary screen, biochemical, luminescence, purified enzyme, 2006 set (AID 1141); details: SteadyGlo luminescence, 30 min, higher = more signal, called active from +8 up or from −8 down;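 further: cell-free assay with purified firefly luciferase at 100 ng per well in PBS; test concentration not given here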
# Chain of Luciferin 4-monooxygenase (Photinus pyralis) (P08659 whole entry, looked up): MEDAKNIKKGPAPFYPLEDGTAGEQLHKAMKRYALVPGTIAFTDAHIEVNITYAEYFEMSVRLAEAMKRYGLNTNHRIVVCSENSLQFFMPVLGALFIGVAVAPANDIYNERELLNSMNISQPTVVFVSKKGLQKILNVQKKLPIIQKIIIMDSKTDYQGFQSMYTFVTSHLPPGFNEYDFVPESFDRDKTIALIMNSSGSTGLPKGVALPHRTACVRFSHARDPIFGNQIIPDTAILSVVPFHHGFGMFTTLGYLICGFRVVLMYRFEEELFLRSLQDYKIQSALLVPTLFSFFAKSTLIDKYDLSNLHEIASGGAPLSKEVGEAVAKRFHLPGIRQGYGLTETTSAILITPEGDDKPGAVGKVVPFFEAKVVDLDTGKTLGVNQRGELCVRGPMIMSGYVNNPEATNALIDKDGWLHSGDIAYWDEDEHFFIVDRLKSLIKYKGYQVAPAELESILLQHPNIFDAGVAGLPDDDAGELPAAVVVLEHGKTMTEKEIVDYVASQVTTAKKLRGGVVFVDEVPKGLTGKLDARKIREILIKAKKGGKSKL
# Chain of Fibroblast growth factor 2 (Homo sapiens) (P09038 whole entry, looked up): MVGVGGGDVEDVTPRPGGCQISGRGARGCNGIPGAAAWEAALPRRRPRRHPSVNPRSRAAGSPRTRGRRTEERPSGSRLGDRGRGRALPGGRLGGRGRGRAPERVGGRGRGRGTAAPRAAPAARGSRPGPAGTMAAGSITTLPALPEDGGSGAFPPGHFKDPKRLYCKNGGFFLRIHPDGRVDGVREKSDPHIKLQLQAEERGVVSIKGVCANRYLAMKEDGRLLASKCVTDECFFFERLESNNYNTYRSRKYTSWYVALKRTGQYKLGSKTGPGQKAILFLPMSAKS
# Chain of Albumin (Bos taurus) (P02769 whole entry, looked up): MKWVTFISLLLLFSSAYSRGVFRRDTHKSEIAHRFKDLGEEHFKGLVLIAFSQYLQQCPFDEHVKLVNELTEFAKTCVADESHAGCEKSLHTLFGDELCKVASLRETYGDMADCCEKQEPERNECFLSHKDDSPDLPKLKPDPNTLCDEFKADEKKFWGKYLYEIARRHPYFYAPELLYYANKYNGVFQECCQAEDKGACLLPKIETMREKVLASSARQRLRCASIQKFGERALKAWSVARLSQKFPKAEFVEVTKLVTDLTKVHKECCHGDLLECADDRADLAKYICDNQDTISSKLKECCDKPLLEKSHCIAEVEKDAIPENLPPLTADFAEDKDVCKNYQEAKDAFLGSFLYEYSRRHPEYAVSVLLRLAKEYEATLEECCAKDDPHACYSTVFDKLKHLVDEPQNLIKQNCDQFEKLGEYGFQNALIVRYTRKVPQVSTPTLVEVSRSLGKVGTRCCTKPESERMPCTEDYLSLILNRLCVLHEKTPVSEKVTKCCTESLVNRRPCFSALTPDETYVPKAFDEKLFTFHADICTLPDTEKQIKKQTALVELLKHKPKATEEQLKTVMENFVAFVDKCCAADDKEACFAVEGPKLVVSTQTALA
# Chain of Concanavalin-A (Canavalia ensiformis) (P02866 whole entry, looked up): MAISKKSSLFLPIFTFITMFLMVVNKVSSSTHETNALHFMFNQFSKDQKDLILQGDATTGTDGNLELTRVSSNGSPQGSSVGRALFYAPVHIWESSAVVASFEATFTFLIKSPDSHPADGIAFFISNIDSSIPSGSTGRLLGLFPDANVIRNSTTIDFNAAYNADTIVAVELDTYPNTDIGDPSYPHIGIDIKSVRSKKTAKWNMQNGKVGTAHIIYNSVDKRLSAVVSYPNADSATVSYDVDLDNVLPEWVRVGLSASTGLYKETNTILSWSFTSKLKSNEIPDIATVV
# Chain of Follistatin (Homo sapiens) (P19883 whole entry, looked up): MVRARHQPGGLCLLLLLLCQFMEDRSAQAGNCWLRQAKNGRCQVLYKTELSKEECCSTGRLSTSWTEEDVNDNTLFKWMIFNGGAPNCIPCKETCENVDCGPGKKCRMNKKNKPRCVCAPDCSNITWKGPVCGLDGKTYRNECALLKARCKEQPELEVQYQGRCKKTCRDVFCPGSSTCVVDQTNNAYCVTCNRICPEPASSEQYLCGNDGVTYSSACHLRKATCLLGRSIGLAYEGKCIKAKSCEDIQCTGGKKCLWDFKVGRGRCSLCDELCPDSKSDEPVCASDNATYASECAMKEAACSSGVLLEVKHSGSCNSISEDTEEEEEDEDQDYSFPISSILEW
# Chain of Focal adhesion kinase 1 (Homo sapiens) (Q05397 whole entry, looked up): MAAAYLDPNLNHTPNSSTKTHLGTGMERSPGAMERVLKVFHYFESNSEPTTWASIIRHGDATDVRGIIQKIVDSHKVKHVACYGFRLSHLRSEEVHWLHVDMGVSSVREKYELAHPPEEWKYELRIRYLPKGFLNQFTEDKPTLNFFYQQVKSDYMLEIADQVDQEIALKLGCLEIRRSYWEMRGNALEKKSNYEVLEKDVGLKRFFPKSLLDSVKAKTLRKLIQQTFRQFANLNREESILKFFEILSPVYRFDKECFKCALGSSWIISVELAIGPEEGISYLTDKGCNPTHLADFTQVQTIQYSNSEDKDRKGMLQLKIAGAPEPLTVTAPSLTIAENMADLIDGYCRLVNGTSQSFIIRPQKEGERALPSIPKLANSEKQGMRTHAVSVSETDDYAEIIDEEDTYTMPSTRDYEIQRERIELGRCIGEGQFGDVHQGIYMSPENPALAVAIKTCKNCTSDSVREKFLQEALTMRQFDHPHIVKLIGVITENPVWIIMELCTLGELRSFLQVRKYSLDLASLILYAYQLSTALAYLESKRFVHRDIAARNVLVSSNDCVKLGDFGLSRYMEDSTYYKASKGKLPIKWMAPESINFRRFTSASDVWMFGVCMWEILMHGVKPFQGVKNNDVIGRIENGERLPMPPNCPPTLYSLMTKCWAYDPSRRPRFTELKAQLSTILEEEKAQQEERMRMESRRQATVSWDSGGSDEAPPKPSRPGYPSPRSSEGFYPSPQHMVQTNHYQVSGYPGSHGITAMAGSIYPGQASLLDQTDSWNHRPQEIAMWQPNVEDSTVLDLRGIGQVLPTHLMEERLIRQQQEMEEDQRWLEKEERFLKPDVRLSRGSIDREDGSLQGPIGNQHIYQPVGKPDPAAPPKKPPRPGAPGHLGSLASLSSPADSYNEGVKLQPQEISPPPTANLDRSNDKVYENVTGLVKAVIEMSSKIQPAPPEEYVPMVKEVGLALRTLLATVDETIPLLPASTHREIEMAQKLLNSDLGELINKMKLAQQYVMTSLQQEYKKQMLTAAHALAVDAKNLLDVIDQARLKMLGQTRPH
SMILES,composite z-score (Albumin (Bos taurus)),composite Z-score [1],composite z-score [2],composite z-score [3],composite z-score [4],composite z-score [5],composite z-score [6],composite z-score (Sam68 (KHDRBS1)),composite z-score [7],composite z-score [8],composite z-score [9],composite z-score [10],composite z-score [11],composite z-score [12],composite z-score [13],composite z-score [14],z-score [15],composite z-score (Lefty1),composite z-score [16],z-score [17]
CC(CCN1CCCCc2nc(C)c(C)cc21)=NOC[C@@H](C)[C@H](OCc1ccccc1)C(C)C,-0.303,-0.461 (inactive),-0.427,-0.298,-0.497,-0.31,-0.899,-0.758,-1.78,-1.88,1.59,-0.824,-0.0923,-2.81,-2.3,-0.84,0.37,-0.795,-0.614,-0.486 (inactive)
COC(=O)[C@@H]1CC[C@H](C)[C@@H](c2ccc(C)cc2)N1C(=O)c1ccc(C=NOC[C@@H](C)[C@H](OCc2ccccc2)C(C)C)cc1,0.56,3.28 (inactive),0.0271,-0.185,0.239,1.29,0.247,1.29,0.43,0.736,0.336,0.673,0.936,0.857,0.915,0.698,1.26,0.799,0.37,-1.46 (inactive)
COC(=O)[C@H]1O[C@@H](c2c(OC)c(OC)c(C)c(OC)c2OC)[C@H](C)[C@@H](O)[C@H]1C,0.354,0.0421 (inactive),0.0414,-0.0349,0.0615,1.04,-0.203,1.28,0.31,0.86,0.377,0.998,0.169,0.902,0.694,0.577,0.274,1.08,0.526,-0.246 (inactive)
COC(=O)CC=C[C@@H](C)[C@@H](C=NO[C@H](C)c1cn([C@H](CO)Cc2ccccc2)nn1)NS(=O)(=O)c1ccc(C)cc1,0.749,0.863 (inactive),0.0242,-0.118,-0.276,-0.0104,0.78,0.566,0.437,0.837,2.47,0.611,0.608,0.951,0.268,0.0757,-0.248,0.19,0.645,-0.965 (inactive)
CCC1=NOC(CCC2CC(OC(=O)NCc3cccc4c3OCO4)CC3(CCCC(COC(=O)NCCc4ccccc4OC)O3)O2)C1 (stereo not given),0.946,0.632 (inactive),0.134,-0.122,0.45,1.24,0.19,1.31,-0.14,0.722,0.0887,1.19,0.494,0.155,0.505,0.297,1.41,-0.0134,0.703,0.412 (inactive)
CCOC(=O)[C@H](CC(C)C)NC(=O)CCC1CC(OC(=O)NCc2cccc3ccccc23)CC2(CCCC(COC(=O)NCC3CCCCC3)O2)O1 (stereo not given in full),0.14,0.526 (inactive),0.0311,-0.0896,0.392,0.0741,-0.0193,1.29,0.32,1.08,0.685,1.13,-0.368,0.297,0.62,0.594,-1.07,0.733,0.0121,1 (inactive)
C[C@H]1COC(=O)[C@@H]2CCCN2C(=O)[C@@H](C)COC(=O)[C@H](Cc2ccccc2)NC1=O,-0.0588,-0.21 (inactive),-0.0647,-0.126,0.294,0.403,0.137,0.957,0.211,0.476,0.305,0.767,0.0349,0.208,0.42,0.458,-0.731,0.96,0.111,1.48 (inactive)
CC(C)=CCCC(C)=CCON=C1C[C@@H](O)[C@@H](O)[C@@H]2[C@@H]3C(=O)N(C4CCCCC4)C(=O)[C@@H]3CC[C@@H]12,0.0108,0.244 (inactive),-0.0048,-0.13,0.276,-0.112,0.0694,0.493,1.01,0.124,-0.216,0.0286,0.0165,-0.229,0.831,0.417,-0.64,0.791,-0.0783,0.335 (inactive)
O=C1[C@H]2[C@H]3[C@H](O)[C@H](O)CC(=NOCc4ccccc4)[C@@H]3CC[C@H]2C(=O)N1C[C@@H]1CCCO1,0.0904,-0.207 (inactive),-0.187,-0.0621,-0.026,0.369,0.279,-0.361,0.332,0.603,-0.016,-0.182,0.205,0.237,-0.0829,0.0592,-0.485,-0.0955,-0.396,0.903 (inactive)
CCCNC(=O)OC[C@H]1O[C@H](c2ccccc2)C=C[C@@H]1Oc1ccc(OC)cc1,0.16,0.0414 (inactive),-0.15,-0.14,0.066,0.232,0.0186,-0.573,0.062,-0.316,0.98,0.0455,-0.0038,0.25,-0.143,-0.179,-0.388,0.212,-0.114,-0.533 (inactive)

# — PubChem BioAssay
